The results in this text go back to PubChem BioAssay (NCATS).

“And” between values parts separate entries of the source, which are not always exact repeats. Identical values can stand only once. Records with an inconclusive call do not appear. A structure can be active in one record and inactive in another. The source made the active and inactive calls. Unless noted, calls come from the whole dose curve; as a rule, active = well fitted curve in the direction sought with a large enough effect; inconclusive = small, poorly fitted or top-dose-only effect, or another doubt; inactive = no such curve, though single readings can be large; an effect the other way counts as inactive or inconclusive.

The nature of assay [1]: Confirmatory qHTS for small molecule stabilizers of the endoplasmic reticulum resident proteome: Secreted ER Calcium Modulated Protein (SERCaMP) assay (AID 1508628). Note: nearly all actives have a fitted effect of over 40% in size. Note: potency is the fitted concentration of half-maximal effect. In short, it runs like this:
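Reporter secretion upon ER calcium depletion (100 nM thapsigargin, 4 h, 37C) is measured as medium luminescence with coelenterazine, after 16 h compound pretreatment of SH-SY5Y-GLuc-SERCaMP cells; primary at three concentrations up to 38.3 uM, follow-up at 11 (up to 76.6 uM).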

Assay [2] deals with Rap guanine nucleotide exchange factor 3 (Homo sapiens) (UniProt O95398). Put plainly: Confirmatory qHTS for antagonist of cAMP-regulated guanine nucleotide exchange factor 3 (EPAC1) (AID 1645880). Note: nearly all actives have a fitted effect of over 55% in size. Note: potency is the fitted concentration of half-maximal effect. In short, it runs like this:
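Released BODIPY-GDP fluoresces less than Rap1-bound BODIPY-GDP; the signal is followed at 480/540 nm at 5-min intervals over 30 min, after 5 min at room temperature. Reactions contain 100 nM EPAC1, 250 nM RAP1B-BODIPY-GDP and 50 uM GDP; results are normalized to ATA and DMSO.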

Assay [3] has the same target. Put plainly: Confirmatory qHTS for agonist of cAMP-regulated guanine nucleotide exchange factor 3 (EPAC1) (AID 1645881).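 Note: EPAC1 catalysed release of BODIPY-GDP from Rap1B seen as fluorescence loss; 100% = effect of cAMP agonist control; nearly all actives have a fitted effect of over 75% in size.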
Assay [4] addresses Rap guanine nucleotide exchange factor 4 (Homo sapiens) (UniProt Q8WZA2). Put plainly: Confirmatory qHTS for agonist of cAMP-regulated guanine nucleotide exchange factor 4 (EPAC2) (AID 1645884).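 Note: nucleotide exchange releases bodipy-GDP from Rap1 and this lowers its fluorescence; % is set by controls: 0 for no effect and ±100 for the full control effect; nearly all actives have a fitted effect of over 65% in size.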
For assay [5], the target named is Calcium and integrin-binding protein 1 (Homo sapiens) (UniProt Q99828). Put plainly: Primary qHTS for Identification of Calcium Integrin Binding Protein 1 (CIB1) Competitor (AID 1508620).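 Note: GST tagged CIB1 binding a fluorescein labelled alphaIIb integrin peptide tracer; top concentration of the series differs between compounds; % is set by controls: 0 for no effect and ±100 for the full control effect.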 In short, it runs like this:
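Fluorescence polarization competition: GST-tagged CIB1 (1 uM final) preincubated with compound 15 min at room temperature, then FITC-labelled alphaIIb peptide (100 nM final) added. After 15 min at room temperature, polarization read at Ex 480/Em 540.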

Assay [6] can be described thus: Primary qHTS for small molecule stabilizers of the endoplasmic reticulum resident proteome: Secreted ER Calcium Modulated Protein (SERCaMP) assay (AID 1508630). For activity change, negative = inhibition: % is set by controls: 0 for no effect and ±100 for the full control effect. Note: potency is the fitted concentration of half-maximal effect. Put shortly: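 The SH-SY5Y reporter protocol was run at 3 concentrations up to 38.3 uM (primary) or 11 concentrations (follow-up): 16 h compound, 100 nM thapsigargin for 4 h, then extracellular luciferase luminescence.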

Assay [7] addresses Calcium and integrin-binding protein 1 (Homo sapiens) (UniProt Q99828). Put plainly: Validation qHTS for Identification of Calcium Integrin Binding protein 1 (CIB1) Competitor (AID 1508618). Note: % is set by controls: 0 for no effect and ±100 for the full control effect. Put shortly:
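Fluorescence polarization with 1 uM CIB1-GST and 100 nM FITC-alphaIIb peptide in HEPES pH 7.4, NaCl, 5 mM CaCl2, Tween20. Compounds at up to 114 uM final, preincubated with protein 15 min; read after 15 min more at RT.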

Assay [8] in a line: A High-Content qHTS Against Drug Library for the Identification of Small Molecules that Inhibit DYT1 Early Onset Primary Dystonia-Associated Cell Pathology (AID 1645839; calls by dose curve). Put shortly:
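Cells were seeded and left for 24 h, then dosed with compound alongside tetracycline induction of mutant EGFP-TorsinA. They were incubated for 48 h, fixed in 4% paraformaldehyde, permeabilized and imaged for mislocalization (%pathology) and cell count.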

The target in another assay is Papain (Carica papaya) (UniProt P00784). As to the kind of experiment: Primary qHTS assay for inhibitors of the protease papain (AID 1645873).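 Note: papain turnover of Z-FR-AMC read as the AMC fluorescence gain over 10 min.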 Note: potency is the fitted concentration of half-maximal effect.
Assay [9] has as its target Cytochrome P450 2D6 (Homo sapiens) (UniProt P10635). As to the kind of experiment: Cytochrome P450 family 2 subfamily D member 6 (CYP2D6) small molecule antagonists: luciferase biochemical (cell-free) qHTS assay (AID 1645840; active = well fitted curve in the direction sought with a large enough effect in the repeat runs; an effect the other way counts as inactive or inconclusive; note: nearly all actives have a fitted effect of over 55% in size; note: potency is the fitted concentration of half-maximal effect). In short, it runs like this: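 P450-Glo CYP2D6 system: proluciferin substrate converted by enzyme to luciferin, read by luminescence proportional to activity. Enzyme-substrate mix with compound 10 min at room temperature, then NADPH regeneration 1 h before detection reagent.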

The target of assay [10] is Cytochrome P450 2C9 (Homo sapiens) (UniProt P11712). Put plainly: Cytochrome P450 family 2 subfamily C member 9 (CYP2C9) small molecule antagonists: luciferase biochemical (cell-free) qHTS assay (AID 1645842; active = well fitted curve in the direction sought with a large enough effect in the repeat runs; an effect the other way counts as inactive or inconclusive; note: nearly all actives have a fitted effect of over 55% in size; note: potency is the fitted concentration of half-maximal effect). Put shortly:
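P450-Glo CYP2C9 system: proluciferin substrate with enzyme in mix containing 0.4% BSA, 10 min at room temperature, then NADPH regeneration solution added and incubated 1 h at 37C. Detection reagent stopped reaction; luminescence read after 20 min as RLU.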

Assay [11] can be described thus: Counterscreen qHTS for small molecule stabilizers of the endoplasmic reticulum resident proteome: GLuc-NoTag assay (AID 1508627).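 For activity change, negative = inhibition: 0% = thapsigargin alone and -100% = DMSO vehicle control.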 Note: potency is the fitted concentration of half-maximal effect. In short, it runs like this:
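Counterscreen line: SH-SY5Y-GLuc-NoTag. Seed, 5 h; compound, 19 h; thapsigargin 100 nM, 4 h; 37C/5% CO2. Readout: secreted GLuc luminescence, coelenterazine 0.07x final, no lysis.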

Assay [12] can be described thus: Cell Viability qHTS for small molecule stabilizers of the endoplasmic reticulum resident proteome (AID 1508629).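 Note: human SH-SY5Y neuroblastoma cells carrying the GLuc-SERCaMP reporter; compound exposure about 46 h in total before the viability read; % is set by controls: 0 for no effect and ±100 for the full control effect.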 The conditions noted are these: cell viability counter-screen, 100 nM thapsigargin for final 4 h.
Assay [13] is described as follows: Primary qHTS for inhibitors of nuclear receptor binding SET domain protein 2 (NSD2) in an isogenic RCH-ACV NSD2 p.E1099K mutant (9B) (AID 1645876). Note: nearly all actives have a fitted effect of over 70% in size. Note: potency is the fitted concentration of half-maximal effect.
A short description of assay [14]: Primary qHTS for inhibitors of nuclear receptor binding SET domain protein 2 (NSD2) in an RCH-ACV wild type WT cells (2C) (AID 1645877). Note: nearly all actives have a fitted effect of over 70% in size. Note: potency is the fitted concentration of half-maximal effect.
The target in assay [15] is Rap guanine nucleotide exchange factor 4 (Homo sapiens) (UniProt Q8WZA2). As to the kind of experiment: Confirmatory qHTS for antagonist of cAMP-regulated guanine nucleotide exchange factor 4 (EPAC2) (AID 1645885). Note: nearly all actives have a fitted effect of over 25% in size. Note: potency is the fitted concentration of half-maximal effect.
Assay [16] has as its target Catechol O-methyltransferase (Homo sapiens) (UniProt P21964). As to the kind of experiment: Confirmatory Screen for Target Class Profiling of Small Molecule Inhibitors of Methyltransferases (AID 1745852). The conditions noted are these: MTase-Glo luminescence, SAH detection, recombinant enzyme; measured here: COMT max response; stronger effect = lower value.
For assay [17], the target named is Guanidinoacetate N-methyltransferase (Homo sapiens) (UniProt Q14353). Described as above. The settings on record: MTase-Glo luminescence, SAH detection, recombinant enzyme; activity change, negative = inhibition: at 57.3 µM (top of the series) unless noted.

Chain of Cytochrome P450 2C9 (Homo sapiens) (P11712 whole entry, looked up): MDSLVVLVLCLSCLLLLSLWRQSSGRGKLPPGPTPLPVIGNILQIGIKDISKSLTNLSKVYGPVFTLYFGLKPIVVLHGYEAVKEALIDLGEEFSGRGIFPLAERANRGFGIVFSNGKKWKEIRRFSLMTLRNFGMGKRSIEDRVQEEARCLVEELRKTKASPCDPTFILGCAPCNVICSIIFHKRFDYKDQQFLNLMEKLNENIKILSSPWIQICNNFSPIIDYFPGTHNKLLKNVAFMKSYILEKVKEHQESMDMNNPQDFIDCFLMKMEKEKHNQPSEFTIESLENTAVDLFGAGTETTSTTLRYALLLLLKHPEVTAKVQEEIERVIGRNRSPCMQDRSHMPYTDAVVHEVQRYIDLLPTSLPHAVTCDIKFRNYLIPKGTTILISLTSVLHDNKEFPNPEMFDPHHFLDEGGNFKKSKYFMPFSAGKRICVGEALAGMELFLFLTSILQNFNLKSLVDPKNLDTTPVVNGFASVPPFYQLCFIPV
Chain of Rap guanine nucleotide exchange factor 3 (Homo sapiens) (O95398 whole entry, looked up): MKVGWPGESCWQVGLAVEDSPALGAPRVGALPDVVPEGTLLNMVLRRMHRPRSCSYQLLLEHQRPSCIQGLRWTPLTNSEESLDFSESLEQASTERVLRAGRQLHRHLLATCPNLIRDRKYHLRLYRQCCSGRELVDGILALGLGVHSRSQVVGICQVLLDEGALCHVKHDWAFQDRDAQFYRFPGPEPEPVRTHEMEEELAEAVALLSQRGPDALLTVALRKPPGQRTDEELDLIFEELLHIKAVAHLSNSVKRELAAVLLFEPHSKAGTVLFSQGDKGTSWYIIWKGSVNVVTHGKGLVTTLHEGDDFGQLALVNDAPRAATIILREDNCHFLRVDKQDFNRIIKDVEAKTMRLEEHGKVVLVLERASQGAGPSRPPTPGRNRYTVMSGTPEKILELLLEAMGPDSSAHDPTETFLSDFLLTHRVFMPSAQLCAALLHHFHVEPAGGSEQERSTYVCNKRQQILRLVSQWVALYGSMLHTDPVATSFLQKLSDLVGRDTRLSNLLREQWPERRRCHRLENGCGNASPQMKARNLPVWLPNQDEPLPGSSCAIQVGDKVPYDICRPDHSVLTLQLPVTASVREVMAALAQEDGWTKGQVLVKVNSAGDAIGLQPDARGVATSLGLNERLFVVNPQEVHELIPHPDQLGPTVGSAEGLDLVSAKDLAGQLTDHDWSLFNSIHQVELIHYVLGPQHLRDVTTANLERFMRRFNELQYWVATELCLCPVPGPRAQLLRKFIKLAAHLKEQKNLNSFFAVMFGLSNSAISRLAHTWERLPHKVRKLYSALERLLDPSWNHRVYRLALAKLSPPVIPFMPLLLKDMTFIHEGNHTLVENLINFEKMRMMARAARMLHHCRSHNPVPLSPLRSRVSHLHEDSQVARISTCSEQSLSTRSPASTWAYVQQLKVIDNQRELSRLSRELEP
Chain of Rap guanine nucleotide exchange factor 4 (Homo sapiens) (Q8WZA2 whole entry, looked up): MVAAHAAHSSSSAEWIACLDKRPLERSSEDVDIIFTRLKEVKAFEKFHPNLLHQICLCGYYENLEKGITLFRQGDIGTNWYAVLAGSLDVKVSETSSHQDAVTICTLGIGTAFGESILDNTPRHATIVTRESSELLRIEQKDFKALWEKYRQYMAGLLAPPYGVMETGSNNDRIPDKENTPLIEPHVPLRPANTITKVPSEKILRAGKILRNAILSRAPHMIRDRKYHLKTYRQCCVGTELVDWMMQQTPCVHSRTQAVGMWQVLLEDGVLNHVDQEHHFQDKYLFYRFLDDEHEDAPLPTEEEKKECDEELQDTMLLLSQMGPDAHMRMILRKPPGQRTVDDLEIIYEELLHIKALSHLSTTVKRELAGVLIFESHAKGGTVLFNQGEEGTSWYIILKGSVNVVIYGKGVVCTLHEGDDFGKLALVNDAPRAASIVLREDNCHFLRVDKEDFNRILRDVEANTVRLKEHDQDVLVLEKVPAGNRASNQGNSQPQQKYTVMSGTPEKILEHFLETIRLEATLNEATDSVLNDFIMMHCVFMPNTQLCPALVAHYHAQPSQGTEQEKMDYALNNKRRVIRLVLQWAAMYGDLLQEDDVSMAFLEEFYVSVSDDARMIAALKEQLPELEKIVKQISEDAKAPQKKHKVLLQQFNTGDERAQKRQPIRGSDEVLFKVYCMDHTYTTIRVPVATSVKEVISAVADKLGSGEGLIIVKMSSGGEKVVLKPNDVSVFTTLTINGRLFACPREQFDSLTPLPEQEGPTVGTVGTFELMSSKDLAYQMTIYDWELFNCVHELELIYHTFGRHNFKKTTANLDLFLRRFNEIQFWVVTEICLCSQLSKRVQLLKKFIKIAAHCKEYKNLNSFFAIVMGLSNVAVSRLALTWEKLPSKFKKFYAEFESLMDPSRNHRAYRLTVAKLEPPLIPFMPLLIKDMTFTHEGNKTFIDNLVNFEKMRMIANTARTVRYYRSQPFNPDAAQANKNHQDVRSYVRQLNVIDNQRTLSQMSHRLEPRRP
Chain of Cytochrome P450 2D6 (Homo sapiens) (P10635 whole entry, looked up): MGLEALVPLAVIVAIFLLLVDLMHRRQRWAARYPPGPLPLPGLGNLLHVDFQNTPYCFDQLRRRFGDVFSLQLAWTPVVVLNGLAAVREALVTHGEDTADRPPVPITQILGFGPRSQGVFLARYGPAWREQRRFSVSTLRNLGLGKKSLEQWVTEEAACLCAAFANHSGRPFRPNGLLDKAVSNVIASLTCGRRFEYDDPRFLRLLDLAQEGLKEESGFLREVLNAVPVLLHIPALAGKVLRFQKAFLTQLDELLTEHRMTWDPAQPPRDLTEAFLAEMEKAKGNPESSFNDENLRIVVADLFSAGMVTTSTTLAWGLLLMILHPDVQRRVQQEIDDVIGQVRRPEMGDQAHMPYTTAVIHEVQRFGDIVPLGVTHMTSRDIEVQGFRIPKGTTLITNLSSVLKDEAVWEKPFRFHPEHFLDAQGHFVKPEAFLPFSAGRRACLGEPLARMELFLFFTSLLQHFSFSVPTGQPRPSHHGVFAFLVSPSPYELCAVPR
Chain of Papain (Carica papaya) (P00784 whole entry, looked up): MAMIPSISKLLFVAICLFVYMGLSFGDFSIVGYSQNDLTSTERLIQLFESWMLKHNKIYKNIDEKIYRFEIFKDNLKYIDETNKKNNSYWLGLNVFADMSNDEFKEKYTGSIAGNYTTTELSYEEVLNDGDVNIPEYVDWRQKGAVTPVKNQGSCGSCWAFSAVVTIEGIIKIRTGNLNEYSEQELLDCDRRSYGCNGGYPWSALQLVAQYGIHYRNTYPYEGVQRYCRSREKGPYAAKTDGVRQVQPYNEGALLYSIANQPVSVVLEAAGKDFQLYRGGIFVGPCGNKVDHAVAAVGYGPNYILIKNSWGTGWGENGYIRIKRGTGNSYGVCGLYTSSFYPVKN
Chain of Catechol O-methyltransferase (Homo sapiens) (P21964 whole entry, looked up): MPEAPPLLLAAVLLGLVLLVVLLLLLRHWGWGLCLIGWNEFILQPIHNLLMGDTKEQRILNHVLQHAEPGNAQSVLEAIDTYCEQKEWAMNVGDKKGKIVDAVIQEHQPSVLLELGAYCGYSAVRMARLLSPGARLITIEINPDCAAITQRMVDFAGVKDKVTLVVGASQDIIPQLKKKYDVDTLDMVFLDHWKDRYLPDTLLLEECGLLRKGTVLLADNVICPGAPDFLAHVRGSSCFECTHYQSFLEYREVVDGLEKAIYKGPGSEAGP
Chain of Calcium and integrin-binding protein 1 (Homo sapiens) (Q99828 whole entry, looked up): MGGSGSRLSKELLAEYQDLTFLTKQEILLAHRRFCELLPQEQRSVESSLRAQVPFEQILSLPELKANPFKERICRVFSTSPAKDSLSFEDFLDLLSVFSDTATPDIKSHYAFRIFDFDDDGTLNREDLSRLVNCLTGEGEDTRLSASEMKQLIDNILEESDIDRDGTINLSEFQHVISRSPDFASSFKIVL

`OC(CCN1CCCCC1)(c1ccccc1)C1CC2C=CC1C2` (stereo not given): the Potency in assay [1] was 15.8 µM (active) and 22.4 µM (active).
Still for that read-out and setting: in the case of `Nc1nc2c(ncn2COCCO)c(=O)[nH]1` it was “inactive”.
Turning to `Nc1nc2ccc(OC(F)(F)F)cc2s1`, in [2], the Potency entry was “inactive”. Also, the outcome in [3] and in assay [4] was “inactive” each time.
Turning to `Cc1cc(-c2ccc(CC(=O)Nc3ccc(-c4cccnc4)cc3)cc2)ccn1`, the outcome in [5] is “inactive”. The Potency result in assay [6] is “inactive”.
Consider `O=C(O)COCCN1CCN(C(c2ccccc2)c2ccc(Cl)cc2)CC1` (stereo not given), for which the Potency result (in [7]; in assay [8]; with Papain (Carica papaya)) was “inactive” in each case.
Regarding `NC(N)=NC(=O)c1nc(Cl)c(N)nc1N`, the Potency result in assay [7], in assay [6], in assay [8], in [9] and in assay [10] was “inactive” in each case. Also, the Potency in the assay with Papain (Carica papaya) is 28.2 µM (active).
With `OC(CN1CCC(Cc2ccc(F)cc2)CC1)c1ccc(Cl)cc1` (stereo not given), the Potency entry (in assay [7]; in [6]; in [8]; in [10]; with Papain (Carica papaya); in assay [13]) was “inactive” each time. Besides, in assay [14], the Potency entry is “inactive”. The Potency in assay [11] is 17.8 µM (active); in [9] it was 15.5 nM (active) and 53.5 nM (active). Moreover, the max response in assay [12] was -25.9% (inactive).
Regarding `Cc1ccccc1C(C(=O)NC1CCCC1)N(C(=O)Cn1cnc2ccccc21)c1cccc(F)c1` (stereo not given), the outcome in assay [5] is “inactive”. In addition, the Potency result in assay [6] is “inactive”.
Take `c1ccc([C@H]2CN3CCSC3=N2)cc1`: the Potency result (in assay [7]; in assay [6]; in assay [8]; in assay [10]; with Papain (Carica papaya); in [13]) was “inactive” throughout. The Potency entry in assay [14] was “inactive”. Further, the Potency in assay [9] was 30.9 µM (active).
In the case of `CNC(=O)c1ccc(C)c(-n2c(C)cc(OCc3ccc(F)cc3F)c(Br)c2=O)c1`, in assay [5], the outcome was “inactive”.
Turning to `CC(C)(Sc1ccc(CCN(CCCCC2CCCCC2)C(=O)NC2CCCCC2)cc1)C(=O)O`, the outcome in assay [5], in assay [3] and in assay [4] was “inactive” each time. The Potency entry in assay [11], in assay [6] and in assay [13] was “inactive” in each case. The Potency is 28 µM (active) and 42.6 µM (active) in assay [2]; 44.1 µM (active) and inactive and 39.3 µM (active) in assay [15]. The activity in assay [16] is -3.21%. Moreover, the activity change, negative = inhibition in assay [17] worked out at 2.53%.
On to `COc1ccc(-c2ccc3c(N4CCOC[C@H]4C)nc(N4CCOC[C@H]4C)nc3n2)cc1CO`, for which, in [5], the outcome was “inactive”. Besides, the Potency entry in assay [6] is “inactive”.
Take `COc1nc(-c2ccc3c(c2)OCO3)n(-c2ccc(NC(=O)CSc3ccccc3)cc2)n1`: in assay [5], the outcome was “inactive”. The Potency entry in [6] is “inactive”.
In the case of `CCOc1ccc(Cc2cc([C@@H]3O[C@H](CO)[C@@H](O)[C@H](O)[C@@H]3O)ccc2Cl)cc1`, the outcome in [5] was “inactive”. Further, the Potency result in [6] was “inactive”.
As for `O=c1ncn2nc(Sc3ccc(F)cc3F)ccc2c1-c1c(Cl)cccc1Cl`, the outcome in [5] is “inactive”.
`CS(=O)(=O)c1cccc(CNc2nc(Nc3ccc4c(c3)CCC(=O)N4)ncc2C(F)(F)F)c1`: the Potency result (in assay [7]; in [9]; in the assay with Papain (Carica papaya)) was “inactive” each time. Further, the outcome in assay [5] was “inactive”. The Potency in [10] was 0.169 µM (active); in [13], 3.32 µM (active); in assay [14], 3.32 µM (active). Also, in assay [16], the activity is -9.69% and -3.27%. Besides, the activity change, negative = inhibition in assay [17] was -3.15% and 1.66%.
Turning to `COc1ccc(-c2ccc3c(N4CCOCC4)nc(N4C[C@@H](C)O[C@@H](C)C4)nc3n2)cc1CO`, the outcome in [5] was “inactive”. Moreover, the max response in assay [12] was -27.3% (inactive). In addition, the Potency in assay [6] is 14.9 µM (active); in assay [13] it was 0.662 µM (active).
Regarding `Cc1c(CN2CCN(C(=O)C(C)C)CC2)sc2c(N3CCOCC3)nc(-c3cnc(N)nc3)nc12`, the outcome in assay [5] was “inactive”. Further, the Potency result in assay [6] was “inactive”.
Consider `CC(C=CC1=C(C)CCCC1(C)C)=CC=CC(C)=CC(=O)O`, for which, in assay [5], the outcome was “inactive”. Also, the Potency entry in assay [6] is “inactive”.
As for `CC1(C)SCCN(S(=O)(=O)c2ccc(OCC#CCO)cc2)[C@@H]1C(=O)NO`, in assay [5], the outcome is “inactive”. The Potency entry in [6] is “inactive”.
Take `COc1ccc(CC2=NN3C([C@@H](CCc4ccccc4)[C@@H](C)O)=NC(C)C3C(=O)N2)cc1OC` (stereo not given in full): the outcome in [5] is “inactive”. Also, the Potency result in assay [6] was “inactive”.
Take `Cc1csc(NC(=O)c2sc3nc4c(c(C(F)(F)F)c3c2N)CCC4)n1`: the outcome in [5] is “inactive”. Further, the Potency result in assay [6] is “inactive”.
As to `N[C@@H]1CONC1=O`, the Potency result (in assay [7]; in assay [6]; in assay [8]; in assay [9]; in assay [10]; with Papain (Carica papaya)) was “inactive” in each case. Moreover, the Potency entry in assay [13] and in [14] was “inactive” each time.
In the case of `Nc1cccc(S(=O)(=O)N2CCCN(S(=O)(=O)c3ccc4c(c3)OCCO4)CC2)c1`, the outcome in assay [5] was “inactive”. In [6], the Potency result is “inactive”.
For `NCCc1ccc(O)c(O)c1`, the Potency result (in assay [7]; in assay [6]; in assay [8]; in [9]; in assay [10]; with Papain (Carica papaya)) was “inactive” throughout. Moreover, in assay [14], the Potency result is “inactive”. The Potency entry in assay [13] is “inactive and 23.5 µM (active)”.
As to `Cc1cc(C=c2sc3nc4ccccc4n3c2=O)c(C)n1-c1ccccc1`, the outcome in assay [5] is “inactive”. Moreover, the Potency entry in assay [6] is “inactive”.
Turning to `C[C@]12CC[C@H](O)CC1=CC[C@@H]1[C@H]2CC[C@]2(C)C(c3cccnc3)=CC[C@H]12`, the outcome in [5] was “inactive”. For the same molecule, the Potency entry in assay [6] was “inactive”.
As for `CCCS(=O)(=O)Nc1ccc(F)c(C(=O)c2c[nH]c3ncc(Cl)cc23)c1F`, the outcome in [5] is “inactive”. Besides, the Potency entry in assay [6] is “inactive”.
On to `CC(C[N+](C)(C)C)OC(N)=O` (stereo not given), for which the Potency result (in [7]; in assay [6]; in assay [8]; in assay [9]; in assay [10]; in the assay with Papain (Carica papaya)) was “inactive” each time. Besides, the Potency entry in assay [13] was “inactive”.
Turning to `O=C(C=Cc1ccc(/C=C/C(=O)Nc2ccc(C3=NCCN3)cc2)cc1)Nc1ccc(C2=NCCN2)cc1`, the outcome in [5] is “inactive”. Further, in assay [6], the Potency result was “inactive”.
